Activity calls are given as the source filed them.
Legend:
[1] = test system: Plasmodium falciparum Sir2 (PF13_0152, Sir2A); assay: Plasmodium falciparum Sir2A binding compounds – biochemical, small-molecule microarray, 635 nm fluorescence, primary screen (AID 1098); details: fluorescence 635 nm, higher = more signal;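 further: score merges spot fluorescence intensity with its signal-to-noise ratio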
[2] = probe aDKK1 binding to arrayed compounds – biochemical, biotinylated probe, 635/667 nm fluorescence, primary screen (AID 1099); details: small-molecule microarray, higher = more signal;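 further: score merges 667nm spot fluorescence with signal to noise across triplicate slides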
[3] = probe aCHRDL2 binding to arrayed compounds – biochemical, biotinylated probe, 635/667 nm fluorescence, primary screen (AID 1100); details: small-molecule microarray, higher = more signal
[4] = change in splice reporter luminescence, either direction, cell-based, HEK293, spliceosome inhibition project, primary screen (AID 1101); details: HEK293 splicing luciferase reporter, 24 h, higher = more signal, called active from +8 up or from −8 down;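 further: HEK293 cells carrying a splicing-competent luciferase reporter gene; test concentration not given here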
[5] = biological target: Fibroblast growth factor 10 (Homo sapiens) (UniProt O15520); assay: compounds binding fibroblast growth factor 10 – biochemical, small-molecule microarray, 635 nm fluorescence, primary screen (AID 1102); details: FGF10 binding, fluorescence 635 nm, higher = more signal
Fibroblast growth factor 10 (Homo sapiens), sequence (O15520 whole entry, looked up): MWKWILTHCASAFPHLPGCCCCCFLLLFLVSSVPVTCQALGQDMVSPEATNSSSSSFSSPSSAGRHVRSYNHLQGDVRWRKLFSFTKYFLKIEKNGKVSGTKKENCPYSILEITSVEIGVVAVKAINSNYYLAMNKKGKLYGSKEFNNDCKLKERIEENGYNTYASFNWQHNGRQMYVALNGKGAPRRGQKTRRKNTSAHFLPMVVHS

[6] = test system: glycogen synthase kinase-3 (GSK3A per assay name; protocol says GSK3B); assay: compounds binding glycogen synthase kinase-3 – biochemical, small-molecule microarray, 635 nm fluorescence, GSK3A, primary screen (AID 1103); details: fluorescence 635 nm, higher = more signal; further: the record names both GSK3A and GSK3B
[7] = biological target: Epidermal growth factor receptor (Homo sapiens) (UniProt P00533); assay: compounds binding epidermal growth factor receptor – biochemical, small-molecule microarray, 635 nm fluorescence, primary screen (AID 1104); details: EGFR binding, higher = more signal;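 further: score merges 667 nm emission intensity with spot signal to noise over triplicate slides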
Epidermal growth factor receptor (Homo sapiens), sequence (P00533 whole entry, looked up): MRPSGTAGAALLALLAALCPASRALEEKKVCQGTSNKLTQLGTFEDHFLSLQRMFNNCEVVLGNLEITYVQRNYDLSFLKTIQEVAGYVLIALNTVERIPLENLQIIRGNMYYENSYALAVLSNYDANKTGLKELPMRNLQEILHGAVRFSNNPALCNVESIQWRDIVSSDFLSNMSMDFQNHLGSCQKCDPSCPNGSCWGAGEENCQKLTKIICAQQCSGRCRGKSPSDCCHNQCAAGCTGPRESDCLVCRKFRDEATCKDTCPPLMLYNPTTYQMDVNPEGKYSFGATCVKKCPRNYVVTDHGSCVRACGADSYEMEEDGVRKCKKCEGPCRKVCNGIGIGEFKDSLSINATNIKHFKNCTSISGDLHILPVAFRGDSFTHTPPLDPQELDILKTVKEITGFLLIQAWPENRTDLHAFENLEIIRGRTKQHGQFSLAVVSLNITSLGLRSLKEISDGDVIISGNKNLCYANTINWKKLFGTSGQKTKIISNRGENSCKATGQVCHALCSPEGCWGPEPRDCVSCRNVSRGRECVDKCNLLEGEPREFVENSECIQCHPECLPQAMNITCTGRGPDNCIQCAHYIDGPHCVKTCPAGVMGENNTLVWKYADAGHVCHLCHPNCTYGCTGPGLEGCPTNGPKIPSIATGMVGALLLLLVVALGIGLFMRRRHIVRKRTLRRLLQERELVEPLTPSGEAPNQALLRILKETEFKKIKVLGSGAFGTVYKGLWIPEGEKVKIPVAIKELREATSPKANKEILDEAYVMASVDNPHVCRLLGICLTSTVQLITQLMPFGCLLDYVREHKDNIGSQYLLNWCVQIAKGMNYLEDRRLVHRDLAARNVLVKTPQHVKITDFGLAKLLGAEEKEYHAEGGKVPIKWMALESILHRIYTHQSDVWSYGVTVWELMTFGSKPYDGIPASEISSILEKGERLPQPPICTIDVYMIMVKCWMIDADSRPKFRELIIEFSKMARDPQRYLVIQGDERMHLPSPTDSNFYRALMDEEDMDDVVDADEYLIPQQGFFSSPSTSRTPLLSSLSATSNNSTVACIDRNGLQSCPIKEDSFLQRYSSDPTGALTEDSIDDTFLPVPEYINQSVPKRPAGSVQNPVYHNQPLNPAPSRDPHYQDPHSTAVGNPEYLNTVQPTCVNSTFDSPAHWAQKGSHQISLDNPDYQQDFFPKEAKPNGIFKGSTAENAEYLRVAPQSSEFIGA

[8] = biological target: Follistatin-related protein 3 (Homo sapiens) (UniProt O95633); assay: compounds binding follistatin-related protein 3 – biochemical, small-molecule microarray, 635 nm fluorescence, primary screen (AID 1105); details: FSTL3 binding, higher = more signal;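 further: score merges emission near 667 nm and signal to noise per printed spot across three slides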
Follistatin-related protein 3 (Homo sapiens), sequence (O95633 whole entry, looked up): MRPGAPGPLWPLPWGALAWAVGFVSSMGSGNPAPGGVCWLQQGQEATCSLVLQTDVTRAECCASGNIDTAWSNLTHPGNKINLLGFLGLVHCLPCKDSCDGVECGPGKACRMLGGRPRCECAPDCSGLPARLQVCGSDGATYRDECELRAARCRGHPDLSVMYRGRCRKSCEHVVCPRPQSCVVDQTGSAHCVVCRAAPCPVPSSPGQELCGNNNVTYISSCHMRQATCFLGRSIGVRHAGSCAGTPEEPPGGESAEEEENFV

[9] = biological target: Dickkopf-related protein 1 (Homo sapiens) (UniProt O94907); assay: small molecules binding DKK1 protein – biochemical, small-molecule microarray, 635 nm fluorescence scan, primary screen (AID 1106); details: higher = more signal;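 further: score merges emission near 667 nm with signal to noise over three replicate slides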
Dickkopf-related protein 1 (Homo sapiens), sequence (O94907 whole entry, looked up): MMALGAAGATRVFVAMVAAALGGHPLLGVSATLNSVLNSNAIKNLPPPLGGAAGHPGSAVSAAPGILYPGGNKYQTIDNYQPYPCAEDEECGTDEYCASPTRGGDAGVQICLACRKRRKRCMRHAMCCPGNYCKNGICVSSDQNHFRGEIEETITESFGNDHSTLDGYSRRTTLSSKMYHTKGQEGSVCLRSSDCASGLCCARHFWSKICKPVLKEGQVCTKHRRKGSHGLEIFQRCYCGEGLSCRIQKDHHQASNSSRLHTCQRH

[10] = test system: Inhibin beta A chain (activin A); assay: small molecules binding activin A – biochemical, small-molecule microarray, 635 nm fluorescence scan, primary screen (AID 1107); details: INHBA, higher = more signal;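 further: mouse activin A protein probed at 4.33 µg/mL on printed slides; score merges bound-protein fluorescence near 667 nm with spot signal-to-noise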
[11] = test system: Human papillomavirus type 1a protein E7 (residues 44-93); assay: small molecules binding HPV E7 44-93 – biochemical, small-molecule microarray, residues 44-93, 635 nm fluorescence, primary screen (AID 1108); details: fluorescence 635 nm, higher = more signal;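 further: E7 fragment applied at 1 µg/mL in TBST for 1 h at 4 C; score combines spot fluorescence with its signal to noise ratio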
[12] = hepatitis C replication reporter changes, two-sided – Huh7 cells, luciferase reporter, HCV replication inhibitor project, primary screen (AID 1109); details: Huh7 HCV replicon luciferase reporter, 48 h; higher = more signal;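 further: huh7 hepatoma cells harbouring a luciferase neomycin HCV replicon reporter; luciferase luminescence as measure of HCV replicon replication; test concentration not given here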
[13] = biological target: Left-right determination factor 2 (Homo sapiens) (UniProt O00292); assay: small molecules binding LEFTY2 protein – biochemical, small-molecule microarray, 635 nm fluorescence scan, primary screen (AID 1110); details: higher = more signal
Left-right determination factor 2 (Homo sapiens), sequence (O00292 whole entry, looked up): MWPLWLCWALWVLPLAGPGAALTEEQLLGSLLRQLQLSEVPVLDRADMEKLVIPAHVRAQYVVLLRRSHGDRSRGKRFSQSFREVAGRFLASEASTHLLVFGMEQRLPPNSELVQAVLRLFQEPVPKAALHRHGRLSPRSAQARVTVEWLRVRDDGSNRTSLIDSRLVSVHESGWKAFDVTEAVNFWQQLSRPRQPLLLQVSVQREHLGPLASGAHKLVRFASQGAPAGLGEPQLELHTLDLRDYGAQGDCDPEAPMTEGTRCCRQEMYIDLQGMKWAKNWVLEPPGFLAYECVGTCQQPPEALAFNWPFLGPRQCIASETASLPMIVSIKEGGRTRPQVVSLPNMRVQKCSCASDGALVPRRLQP

[14] = biological target: Calmodulin-1 (Homo sapiens) (UniProt P0DP23); assay: small molecules binding calmodulin-1 with EGTA – biochemical, small-molecule microarray, Cy5-labelled CALM1, profiling panel (AID 1111); details: Cy5-CALM1 binding fluorescence, higher = more signal;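 further: labelled calmodulin applied in Tris saline Tween buffer holding calcium plus EGTA and DTT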
[15] = biological target: Calmodulin-1 (Homo sapiens) (UniProt P0DP23); assay: small molecules binding Ca-loaded calmodulin-1 – biochemical, small-molecule microarray, Cy5-labelled CALM1, plus calcium, artefact control for SMM control-protein annotation, profiling panel (AID 1112); details: Cy5-CALM1 binding fluorescence, higher = more signal;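 further: score merges spot fluorescence with signal to noise from triplicate slides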
[16] = probe aWnt5a binding to arrayed compounds – biochemical, biotinylated probe, 635/667 nm fluorescence, primary screen (AID 1113); details: small-molecule microarray, higher = more signal;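 further: score merges 667 nm fluorescence intensity with signal-to-noise per printed feature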
[17] = probe aShh binding to arrayed compounds – biochemical, biotinylated probe, 635/667 nm fluorescence, primary screen (AID 1114); details: small-molecule microarray, higher = more signal;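 further: probe is biotin-labelled aShh protein from a stem cell growth factor screen; measures binding of labelled protein to compounds printed on the slide; score merges feature fluorescence at 667 nm with signal-to-noise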
[18] = probe aNog binding to arrayed compounds – biochemical, biotinylated probe, 635/667 nm fluorescence, primary screen (AID 1115); details: small-molecule microarray, higher = more signal;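 further: probe is biotinylated aNog protein used at 0.15 µg/mL for 1 h at 4 C; z-score combines 667 nm fluorescence of each spot with its signal to noise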
[19] = biological target: Torsin-1A-interacting protein 1 (Homo sapiens) (UniProt Q5JTV8); assay: compound microarray binding of lysate hLAP1 – cell lysate, small-molecule microarray, COS7 lysate, 635/667 nm fluorescence, primary screen (AID 1116); details: 635 nm fluorescence, higher = more signal
Torsin-1A-interacting protein 1 (Homo sapiens), sequence (Q5JTV8 whole entry, looked up): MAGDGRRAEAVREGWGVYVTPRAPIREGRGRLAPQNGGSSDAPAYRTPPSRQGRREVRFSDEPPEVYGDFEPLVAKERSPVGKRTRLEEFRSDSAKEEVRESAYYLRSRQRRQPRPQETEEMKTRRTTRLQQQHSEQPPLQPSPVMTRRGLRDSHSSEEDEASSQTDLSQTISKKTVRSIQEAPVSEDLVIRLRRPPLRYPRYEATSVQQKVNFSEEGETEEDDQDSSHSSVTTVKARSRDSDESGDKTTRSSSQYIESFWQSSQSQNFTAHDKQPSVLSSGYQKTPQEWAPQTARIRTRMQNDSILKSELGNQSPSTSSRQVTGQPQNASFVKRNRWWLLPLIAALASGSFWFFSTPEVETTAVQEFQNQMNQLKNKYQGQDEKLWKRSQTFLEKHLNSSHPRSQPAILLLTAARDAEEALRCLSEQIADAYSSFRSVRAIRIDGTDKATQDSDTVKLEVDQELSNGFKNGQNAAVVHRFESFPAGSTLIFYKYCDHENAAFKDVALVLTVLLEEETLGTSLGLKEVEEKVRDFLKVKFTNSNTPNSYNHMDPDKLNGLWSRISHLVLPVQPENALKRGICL

[20] = biological target: Alpha-bungarotoxin (Bungarus multicinctus) (UniProt P60615); assay: compounds binding labelled alpha-BTX control protein – biochemical, small-molecule microarray, Alexa647 label, 635/667 nm fluorescence, artefact control for SMM control protein annotation, profiling panel (AID 1117); details: alpha-BTX-A647 binding fluorescence, higher = more signal
Alpha-bungarotoxin (Bungarus multicinctus), sequence (P60615 whole entry, looked up): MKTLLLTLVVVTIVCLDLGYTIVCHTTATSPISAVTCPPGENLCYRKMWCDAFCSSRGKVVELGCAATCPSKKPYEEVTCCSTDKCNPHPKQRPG

Row | SMILES | composite z-score [1] | composite z-score [2] | composite z-score [3] | z-score [4] | composite z-score [5] | composite z-score [6] | composite z-score [7] | composite z-score [8] | composite z-score [9] | composite z-score [10] | composite z-score [11] | z-score [12] | composite z-score [13] | composite z-score [14] | composite z-score [15] | composite z-score [16] | composite z-score [17] | composite z-score [18] | composite z-score [19] | composite z-score [20]
1 | O=C1O[C@@H](c2ccccc2)[C@@H](c2ccccc2)N2[C@@H](c3ccc(OCCO)cc3)[C@]3(C(=O)Nc4ccc(C#CCCO)cc43)[C@@H](C(=O)N3CCN(c4ncccn4)CC3)[C@H]12 | 1.13 | 0.0868 | 0.319 | 0.952 (inactive) | 1.19 | 0.935 | 0.16 | 1.07 | 0.116 | 0.666 | 1.44 | -0.347 | 0.669 | 0.732 | 0.073 | 0.0115 | 0.151 | -0.601 | 0.842 | 1.75
2 | C=CC[C@]1(C(=O)O)N=C(c2ccc(OCCCO)cc2)O[C@H]1c1ccccc1 | 1.43 | 0.518 | 0.838 | -0.893 (inactive) | -0.0023 | -0.517 | -1.13 | -1.02 | -0.968 | 0.654 | -0.726 | -0.138 | -0.764 | 1.21 | 0.994 | -0.124 | 0.216 | 0.448 | 0.498 | 0.378
3 | COCCCNC(=O)[C@@H]1c2ccccc2C(=O)N(CC23CC4CC(CC(C4)C2)C3)[C@H]1c1ccc(CO)cc1 | 0.0881 | 0.884 | 0.97 | -1.1 (inactive) | 0.37 | 0.623 | 0.215 | 0.296 | 0.427 | 0.911 | 0.666 | -1.57 | -0.191 | 0.879 | 0.803 | -0.0405 | 0.778 | 0.0051 | 0.926 | 0.253
4 | CO[C@@H]1COC(=O)CC=C[C@@H](C)[C@H](OC)COC(=O)CC=C[C@H]1C | 0.816 | -0.628 | -1.4 | 0.161 (inactive) | 0.262 | 0.103 | 0.346 | 0.953 | 1.84 | 1.8 | -0.255 | 0.353 | 0.599 | -0.888 | -1.49 | -0.24 | 0.0796 | 0.563 | -0.176 | -0.587
5 | CO[C@H]1COC(=O)[C@@H](OCc2ccccc2)C=C[C@H](C)[C@@H](OC)COC(=O)[C@H](OCc2ccccc2)C=C[C@@H]1C | -0.0155 | -0.46 | -0.984 | -1.8 (inactive) | 0.181 | -0.0762 | -0.207 | 0.172 | 0.123 | -0.381 | -1.23 | 0.512 | 0.348 | -2.13 | -1.26 | -0.147 | -0.138 | -0.397 | -0.144 | -0.155
6 | COCCOC(=O)N1C(=O)[C@@]2(c3cc(C#CCNC(N)=O)ccc31)[C@H](c1ccc(OCCO)cc1)N1[C@H](c3ccccc3)[C@H](c3ccccc3)OC(=O)[C@H]1[C@@H]2C(=O)N1CCCCCCC1 | 0.795 | 1.48 | 1.11 | -0.908 (inactive) | 0.198 | -0.246 | 0.0212 | 0.895 | 0.199 | 1.69 | 0.853 | 0.225 | -0.11 | 0.914 | 0.966 | -0.027 | 0.485 | 0.401 | 0.242 | 1.24

Reference: PubChem BioAssay
